From PubChem BioAssay (EPA / NIEHS)
Calls of active or inactive are those of the source. The calls were made as follows: active = hit-call score of the fitted dose curve at least 0.9, where 1 is the maximum; inactive = score below 0.9.

read-out: Insulin Like Growth Factor 1 (IGF1), IGF1 (gene 3479); assay: LTEA_HepaRG_IGF1: Life Technologies and Expression Analysis (LTEA) Assay for Insulin Like Growth Factor 1 (IGF1) using HepaRG (AID 2283506); conditions: mRNA level, 48 h; actives raise or lower the signal
Procedure: LTEA_HepaRG is a cell based, multiplexed-readout assay that uses HepaRG, a human liver cell line, with measurements taken at 48 hours after chemical dosing on a 96-well plate.LTEA_HepaRG_IGF1 is one of 102 assay component(s) measured in the LTEA HepaRG cell culture assay. It is a marker of Cell proliferation, survival, death.Data from the assay component LTEA_HepaRG_IGF1 was analyzed into 1 endpoint. This assay endpoint, LTEA_HepaRG_IGF1, was analyzed with bidirectional fitting relative to DMSO as the negative control and baseline of activity. Using a type of inducible reporter, measures of mRNA induction for gain or loss-of-signal activity can be used to understand regulation of transcription factor activity. To generalize the intended target to other relatable targets, this assay endpoint is annotated to the growth factor intended target family, where the subfamily is insulin-like.
A total of 1060 chemcials from the ToxCast library were tested in eight-point concentration-response experiments. Cell culture and cytotoxicity assays were conducted at Thermo Fisher Scientific's Custom Services facility (Madison, WI). A single lot of human HepaRG cells (Thermo Fisher Scientific, Frederick, MD) was used for the cell culture experiments. 96-well format collagen type I coated plates of human HepaRG cells were prepared using established methods. Briefly, cryopreserved HepaRG cells were thawed, plated at a density of approximately 100,000 cells/well in HepaRG Thaw, Plate, and General Purpose media (HPRG770, Thermo Fisher Scientific), and incubated for 48 hours. 0.5% DMSO was selected as vehicle control to balance the requisite need of DMSO in HepaRG cultures to maintain differentiation (for example, baseline metabolism, proportions of hepatocytes vs. cholangiocytes), while enabling further hepatic receptor pathway activation (for example, PXR and CAR) in response to chemical exposure. 48 hours after plating, the culture medium was replaced with HepaRG Serum-Free Incudtion Media. Cells were exposed to each test chemical in duplicate and maintained in CO2 incubators for another 48 hours. Chemical plates were thawed to room temperature and 200x concentrations of treatment groups were prepared. 8-point conentration-reponse curves were made with the highest exposure at 100 uM, followed by half-log dilutions, all in 0.5% DMSO. Each test plate contained variouse controls, induction positive controls (1mM phenobarbital), cytotoxicity positive controls ([…] aflatoxin B1), vehicle controls (0.5% DMSO), and total lysis controls (0.5% DMSO). Cell morphology images were taken using an Essen IncuCyte FLR automated microscope, with six 96-well plates imaged in about 24 minutes. Images were captured and exported and JPEG files. Spent culture media was transfered to black-well plates for the LDH assay, and remaining media was sorted at -80 C for later use. Cells were treated with RLT buffer and frozen until shipped for gene expression analysis. Total RNA was isolated from the cell suspension in 75 uL of Buffer RLT (Qiagen, Germantown, MD 20874) by Quintiles/Expression Analysis (Durham, NC) using a custom isolation procedure. Total RNA from each plate well was transferred to a preamplification plate. Fluidigm's 96.96 Dynamic ArrayTM (Fluidigm, Amsterdam, the Netherlands) technology was used for gene expression analyses by quantitative reverse transcription polymerase chain reaction (qRT-PCR, performed by Quintiles/Expression Analysis, Durham, NC)89. Standard TaqManTM Assays (Applied Biosystems/ThermoFisher Scientific, Foster City, CA) were used to assess the expression of 93 genes selected based on their selectivity and sensitivity to important hepatic receptors known to be modulated by environmental chemicals; importance in human hepatocyte functionality; and hepatotoxicity. […]

SMILES	AC50	outcome
NS(=O)(=O)C(F)(F)C(F)(F)C(F)(F)C(F)(F)C(F)(F)C(F)(F)C(F)(F)C(F)(F)F	22.3 µM (active)	
C=CC(=O)NCNC(=O)C=C	50 µM (active)	
CCNc1nc(NC(C)C)nc(SC)n1	33.2 µM (active)	
Nc1ccc(-c2ccc(N)cc2)cc1		inactive
CCCCCCCCCC[N+](C)(C)CCCCCCCCCC	67.7 µM (active)	
Clc1ccc(Cl)cc1		inactive
O=C(O)C(F)(F)C(F)(F)C(F)(F)C(F)(F)C(F)(F)F		inactive
c1cc2ccc3cccc4ccc(c1)c2c34		inactive
ClC1=C(Cl)[C@]2(Cl)[C@@H]3[C@@H](Cl)[C@H]4O[C@H]4[C@@H]3C1(Cl)C2(Cl)Cl	5.01 µM (active)	
CCC(C)(c1ccc(O)cc1)c1ccc(O)cc1		inactive
N#Cc1ccc(N(CC(N)=O)CC(F)(F)F)cc1C(F)(F)F		inactive
C=CC(N)=O		inactive
COc1ccc(O)c(C(C)(C)C)c1		inactive
CCOP(=S)(OCC)SCSC(C)(C)C		inactive
O=C(NC(=O)c1cc(F)c(F)cc1Cl)Nc1cc(F)ccc1N1CCC(C(=O)O)CC1		inactive
C[C@]12CCC(=O)C=C1CC[C@@H]1[C@@H]2CC[C@@]2(C)[C@H]1CC[C@]2(C)O	11.3 µM (active)	
O=C(O)C(F)(F)C(F)(F)C(F)(F)C(F)(F)C(F)(F)C(F)(F)C(F)(F)C(F)(F)C(F)(F)F	31.2 µM (active)	
CC#Cc1cc(C)nc(Nc2ccccc2)n1	33.1 µM (active)	
CO/C=C(/C(=O)OC)c1ccccc1COc1cccc(C(F)(F)F)n1	5.31 µM (active)	
ClC(Cl)=C(c1ccc(Cl)cc1)c1ccc(Cl)cc1	50 µM (active)	

SMILES	AC50	outcome
Cc1cccc([N+](=O)[O-])c1		inactive
CC(C)C(=O)OCC(C)(C)C(OC(=O)C(C)C)C(C)C (stereo not given)		inactive
CCSC(=O)N(CC)C1CCCCC1		inactive
ClC1=C(Cl)[C@]2(Cl)[C@@H]3[C@H]4C[C@H]([C@@H]5O[C@H]45)[C@@H]3[C@@]1(Cl)C2(Cl)Cl	5.52 µM (active)	
CCCCCCOC(=O)c1ccccc1C(=O)OCCCCCC		inactive
Clc1ccc(C(Cl)(Cl)Cl)cc1		inactive
C[C@]12CCC(=O)C=C1CC[C@@H]1[C@@H]2CC[C@]2(C)C(=O)CC[C@@H]12	50 µM (active)	
CCCCCCCCOC(=O)c1ccccc1C(=O)OCCCCCCCC		inactive
Cc1cccc(C)c1N		inactive
Oc1c(Cl)c(Cl)c(Cl)c(Cl)c1Cl	6.52 µM (active)	
CN(C)CCO		inactive
Cc1ccccc1[N+](=O)[O-]		inactive
CC(c1ccc(O)cc1)(c1ccc(O)cc1)c1ccc(O)cc1	92 µM (active)	
Oc1ccc(C(c2ccc(O)cc2)(C(F)(F)F)C(F)(F)F)cc1		inactive
Oc1ccc(Cl)cc1Cl		inactive
O=C(O)C(F)(F)C(F)(F)C(F)(F)C(F)(F)C(F)(F)C(F)(F)C(F)(F)C(F)(F)F	77 µM (active)	
CC(C)(c1ccccc1)c1ccc(O)cc1		inactive
CCOCCOC(C)=O		inactive
Cc1ccccc1CO[C@@H]1C[C@@]2(C(C)C)CC[C@]1(C)O2		inactive
CCCCCCCCCc1ccc(O)cc1		inactive
